PubChem BioAssay AID1794845 (National Center for Advancing Translational Sciences (NCATS), 2023)
Out of some 6,900 compounds screened, fewer than 10 were called active. The call rests on the fitted dose curve; in most records, active means well fitted curve in the direction sought with a large enough effect; inconclusive means small, poorly fitted or top-dose-only effect, or another doubt; inactive means no such curve, though single readings can be large or run the other way. Only a sample is shown.

Target: Metallo-beta-lactamase type 2 (Klebsiella pneumoniae) (UniProt C7C422)
Assay: qHTS to identify inhibitors of the New Delhi Metallo-beta-lactamase (NDM): primary screen against the NCATS Gemini Collection; further: % of control where 0% means no effect
Conditions: NDM-1 enzyme, meropenem hydrolysis, absorbance 300 nm; series mostly up to 38.4 µM; activity % (negative = inhibition): at the top concentration
Source text: Assay Submitter (PI): James Inglese Ph.D., Patricia Dranchak Ph.D., Mahesh Aitha Ph.D. Assay Development and Screening Technology Laboratory (ADST) National Center for Advancing Translational Sciences (NCATS), Rockville, MD National Institute of Health (NIH), Bethesda, Maryland The metallo-beta-lactamases (MBL) are a main antibiotic resistance mechanism evolved by bacteria. There is an urgent clinical need for MBL inhibitors to mitigate this growing threat. To support a machine-based learning study, qHTS has been used to experimentally test inhibitors identified by prediction tools.
PROTOCOL TABLE (as described by Inglese et al., 2007) SEQUENCE No. (e.g., 1, 2, 3, etc.); […] (e.g., enzyme, Incubation, Reagent, etc.); VALUE; DESCRIPTION 1; NDM-1; 4 uL of 3 nM enzyme [2 nM final] in 50 mM HEPES (pH 7.0), 1 uM […], 0.01% Tween20; Use BioRaptr to dispense into Aurora black, clear bottom low base 1536-well plates 2; Compounds; 23 nL; Use Pin Tool (Wako) to transfer DMSO control and library compounds in DMSO 3; Incubate; >30 min 4; Reagent; 2 uL of 150 uM meropenem [50 uM final] 5; Incubate; 30 min. 6; Detector; Absorbance at 300 nm (bandwidth = 5 nm, 25 flashes/well) on Tecan Infinity NOTES (numbers refer to sequence above) 1; Column 1 of each plate received assay buffer without enzyme and columns 2-48 received enzyme for a final assay concentration of 2 nM. 2; Control plate contained DMSO in columns 1, 2, 3, and 4. 3; Compound interaction with enzyme. 4; Meropenem substrate was prepared in the same assay buffer as step 1 for a final assay concentration of 50 uM and added to all wells across the assay plates. 5; Substrate interaction with enzyme, plateau phase of kinetics. 6; Default reader settings were applied for absorbance read at 300 nm, bandwidth = 5 nm, 25 flashes/well. References: Inglese J, Shamu CE, Guy RK. 2007. Reporting data from high-throughput screening of small-molecule libraries. Nat Chem Biol. doi:10.1038/nchembio0807-438 Yasgar A, Shinn P, Jadhav A, Auld D, Michael S, Zheng W, Austin CP, Inglese J, Simeonov A. 2008. Compound Management for Quantitative High-Throughput Screening. J Lab Autom 13:79 - 89. doi:10.1016/j.jala.2007.12.004

Sequence of Metallo-beta-lactamase type 2 (Klebsiella pneumoniae) (C7C422 whole entry, looked up): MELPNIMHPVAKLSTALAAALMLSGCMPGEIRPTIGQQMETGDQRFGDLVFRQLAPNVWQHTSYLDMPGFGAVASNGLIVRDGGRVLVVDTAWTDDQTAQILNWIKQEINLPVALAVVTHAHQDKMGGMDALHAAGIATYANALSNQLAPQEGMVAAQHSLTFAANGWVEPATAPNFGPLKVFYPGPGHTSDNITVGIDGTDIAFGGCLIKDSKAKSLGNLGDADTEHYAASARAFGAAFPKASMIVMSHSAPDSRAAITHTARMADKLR

Activity % (negative = inhibition), inactive:
COc1ccc2c(c1)c(CN1C[C@@H](CO)[C@H](c3nc(C)no3)C1)cn2C 23.1%, Nc1nc(CCC(=O)N[C@@H]2COCC[C@H]2Oc2ccc(CO)cc2)cs1 -3.81%, Cc1cccc2c1O[C@H]1[C@H](CO)CN([S+](=O)([O-])c3cccs3)[C@@H]21 4.48%, Cc1cccc(C(=O)N2CC[C@H]3C(=O)NCCCCCCN(Cc4ccncc4)[C@@H]3C2)c1 1.14%, Fc1ccc2nc(CO[C@H]3CN(C4CCOCC4)C[C@H]3F)[nH]c2c1 3.56% [at 57.5 µM], O=C(c1ccccc1)N1CCC2(CC(Cc3ccccc3)=NO2)C1 (stereo unspecified) 9.1% [at 57.5 µM], CCc1nc2c(c(-c3ccc(O)cc3)n1)CN(Cc1ccc(NC(C)=O)cc1)CC2 13.5%, Cc1ncnc(N2CCN(C(=O)C3CCN(C(=O)C4CC4)CC3)CC2)c1C 7.66%, O=C(CC1CCOCC1)Nc1ccc(N2CCOCC2)cc1 -5.65%, CCNc1ncc(C(=O)N[C@H](C2CCNCC2)C2CC(O)C2)cn1 (stereo partly specified) 21.5%, CCOC(=O)C1(Cc2ccccc2F)CCCN(C(=O)c2ccc3c(c2)OCCO3)C1 (stereo unspecified) -0.209%, O=C(NC1CC(c2nnc(CO)n2C2CC2)C1)c1ccc2c(c1)CCO2 (stereo unspecified) -1.33%, Nc1nc(CCCNC(=O)C2CC(=O)N(Cc3ccccn3)C2)cs1 (stereo unspecified) 5.55%, Fc1ccc(-c2cccc(CN3CC4CCC(C3)N4c3ccc(C(F)(F)F)cc3)c2)c(F)c1 5.91%, CC(=O)Nc1cccc(-c2ncc3c(n2)OCCN(CC2CC2)C3=O)c1 23.9% [at 57.5 µM], CN(C)CC1(O)CCN(C(=O)Cn2cc(C(=O)C3CC3)c3ccccc32)C1 (stereo unspecified) 69.4%, Nc1ncccc1CNC(=O)[C@H]1CCC[C@H](O)C1 16.9%, COc1ccc(-c2cc(-c3ccncc3)cn3cncc23)cc1 2.77% [at 57.5 µM], O=C1NCCOCCCN(S(=O)(=O)c2ccccc2)[C@H]2CCCC[C@@H]12 77.7%, Cc1cc(C(=O)N2CC(N(C(=O)NC(C)C)C3CCOCC3)C2)nn1C -2.63%, Cc1[nH]c2ccccc2c1CC(=O)NCc1ccccc1-n1cncn1 7.08%, COC(=O)N1CCN(Cc2cc(=O)c3cc(F)ccc3[nH]2)CC1 14%, CCCN(C)C(=O)c1c(-c2ccc(F)cc2)noc1[C@H](C)O -10.9% [at 57.5 µM], O=C(NCc1nc(-c2ncccn2)no1)C1CC2(CCNCC2)CN1 (stereo unspecified) -0.57%, CC(C)N1CC[C@@H]2[C@H]1C(=O)NC[C@H](CCC(=O)NCc1ccc(F)cc1)N2C 28% [at 57.5 µM], Cc1cccc(O[C@H]2COCCN(c3nc4ccccc4o3)C2)n1 14.5% [at 57.5 µM], COc1ccc(NC(=O)C2CCN(C(=O)c3ncn4c3COC(c3ccccc3)C4)CC2)cc1Cl (stereo unspecified) 24.2%, CC1(NC(=O)C2CC2)CN(Cc2nc(-c3ccccc3OCc3ccccc3)cs2)C1 3.21% [at 57.5 µM], N#Cc1ccccc1-c1cc2c(ccn2Cc2ccncc2)c(N2CCOCC2)n1 0.932% [at 57.5 µM], COc1cc(CC2(CCC(=O)N3CCC(Oc4cccc(F)c4)CC3)CCC(=O)N2)ccc1F (stereo unspecified) 9.28%, CN1CCN([C@H]2[C@@H]3OC[C@@H](O3)[C@@H](NCc3ccc(-c4ccccc4)cc3)[C@@H]2O)CC1 0.426% [at 57.5 µM], CC(C)(C)c1nc(C(=O)NCc2cccnc2)n2ccccc12 21.7%, CN1CCN(C(=O)c2cncc(N[C@H]3C[C@@H]4OCC[C@H]34)n2)CC1 3.03%, COc1ccc(C(=O)N2CCC3(CCC3OC)CC2)cn1 (stereo unspecified) 2.44%, CCC1(N2CCN(S(=O)(=O)c3cccs3)CC2)CCN(S(C)(=O)=O)C1 (stereo unspecified) 0.936%, Cn1cc(CN[C@H]2C[C@H]3C(=O)NC[C@@H](CCC(=O)NCc4ccccc4)N3C2)c2ccccc21 1.89%, CCc1nc(-c2c3n(c(=O)n(CC(=O)OC)c2=O)CCCC3)no1 0.26%, O=C(c1n[nH]c2ccccc12)N1CC2CC(C1)[C@H]1CCCC(=O)N1C2 (stereo partly specified) 17%, COCc1nnc2n1CCC(NC(=O)Cn1nc(C(F)(F)F)cc1C)CC2 (stereo unspecified) -0.452%, Cc1ccc(C(C(=O)O)N2CCC(C(=O)N3CCCC3)CC2)c(C)c1 (stereo unspecified) -7.75%, O=C(NCCCn1ccnn1)c1cccc(S(=O)(=O)N2CCOCC2)c1 12.3%, CC(=O)N1CCC(N2CC[C@H](c3nc4ccccc4s3)C2)CC1 60.4% [at 57.5 µM], N[C@H]1CN(C(=O)c2cccc(-n3cnnc3)c2)C[C@@H]1c1ccccc1 -3.3%, COCC1CN(Cc2c(C)n[nH]c2C)CC12CCNCC2 (stereo unspecified) -1.59%, COc1ccc(Cn2c3c(c(=O)n2Cc2ccccc2)CCN(C(=O)CCc2cccnc2)C3)cc1 -1.23%, CCn1c(C(=O)OC)c(NC(C)=O)c2cc(NC(C)Cc3ccccc3OC)cnc21 (stereo unspecified) -0.817%, COc1cccc(CN2CC(Oc3ccccc3C(=O)NC3CC3)C2)c1 47%, CN(Cc1cc(C[C@@H]2C[C@H](NC(=O)C(C)(C)C)C2(C)C)no1)c1ccccc1 -0.493% [at 57.5 µM], Cc1cc2nc3n(c(=O)c2n1CC(=O)NC1CCCCC1)CCCCC3 6.24%, COCCN1CCCCCC(O)c2cc(C(=O)NCc3ccc(F)cc3)ccc21 (stereo unspecified) -7.68%, O=C(CCn1ccn2nc3c(c2c1=O)CCCC3)N1CCSCC1 5.47%, CCN(C1CCOCC1)C1CN(C(=O)c2ccccn2)C1 5.74%, CN1CC[C@H]2CN(C(=O)c3scc4c3OCCO4)C[C@@]2(C(=O)O)C1 41.3%, Cc1cc(C(=O)N2CC[C@H](NS(=O)(=O)c3cn(C)cn3)C[C@H]2C(=O)N[C@H](Cc2c[nH]c3ccccc23)C(N)=O)n(C)n1 4.3%, Cc1cccc(C(=O)N2CCCCCCN(C)C(=O)[C@@H]3CCC[C@@H]32)c1 16.9%, CCN(CC)C(=O)[C@@H]1C[C@@H](NC(=O)c2ccn(CC)c(=O)c2)CN1C(C)=O 25%, COC[C@@H]1CN(C(=O)Cc2c(C)noc2C)C[C@H]1c1ccccn1 -1.66%, O=C(NC1CCN(c2ccnc3ccnn23)C1)c1cc(F)ccc1Br (stereo unspecified) 5.28%, COCC(=O)N[C@H]1C[C@@H](CO)N(Cc2scnc2C)C1 1.25%, COc1ccc2cc(C3CN(C(=O)CNC(=O)C(C)C)CCO3)ccc2c1 (stereo unspecified) -1.68%, COc1ccc(C(=O)Nc2ccc3c(c2)CN(CCc2ccccc2)C(=O)C(C)O3)cc1OC (stereo unspecified) 22.1%, COc1ccc(-c2cn(C)c(=O)n3cc(CN4CCNC(=O)C4)nc23)cn1 -6.58% [at 57.5 µM], CCCC(C)N1CC2(CCN(C(=O)c3cnn4c3CCCC4)CC2)OC1=O (stereo unspecified) 2.01%, CCCN1CC2(CCN(Cc3nc(CCOC)no3)CC2)CC1C(=O)O (stereo unspecified) 11.1%, O=C(Cc1ccsc1)Nc1ccc2c(N3CCCC3)ncnc2c1 1.1%, CN(C)Cc1nnc(C2CC(NC(=O)Cc3noc4ccccc34)C2)n1C (stereo unspecified) 3.59%, O=C1NC2(CCN(Cc3ccccc3C(F)(F)F)C2)COc2ccccc21 (stereo unspecified) 13.6%, CN(C)C[C@@H]1CN(Cc2ccncc2)C[C@H]1NC(=O)Cc1ccsc1 -3%, COCc1ncc(C)n1C1CCCN(C(=O)CCCc2ccccc2)C1 (stereo unspecified) -0.663%, O=C(CC1CCCC1)N1CCCC(c2nn[nH]n2)C1 (stereo unspecified) -0.11%, O=C1c2ccccc2CN1C1CCN(Cc2cccc3ccccc23)CC1 -1.67%, COc1ccc(-c2ccccc2NC(=O)C2CCCN(CC=C(C)C)C2)cc1 (stereo unspecified) 3.28%, O=C1NCCOCCN(S(=O)(=O)c2ccc3c(c2)CCC3)[C@@H]2CCCC[C@H]12 18.1%, CC(=O)c1cc(C(=O)NCc2c(C)ncc3c2CCNC3)[nH]n1 1.33%, COc1ccc(C(=O)N2CCC([C@@H]3CNC[C@H]3CO)CC2)cc1 -3.89%, CNC(=O)[C@@H](C1CC1)N1CCC[C@H]1C(=O)NCc1cccnc1 24.8% [at 57.5 µM], COC(=O)NCC(=O)N1CC[C@@H]2[C@@H](CCC(=O)N2CCc2ccccc2)C1 -4.62%, CCn1c(CN2CCN(c3nc4ccccc4s3)CC2)nnc1C1CC(N)C1 (stereo unspecified) -5.98%, CCn1cc(S(=O)(=O)NCC2Cn3cccc3C(=O)N2C)cn1 (stereo unspecified) -1.08%, COc1ccc(CN2CCCC3(Cc4ccccc4CNC3=O)C2)c(OC)n1 (stereo unspecified) 11.1%, Cc1cc(C)n(CCc2c(-c3ccccc3)ncn2C(C)CCCC(C)(C)O)n1 (stereo unspecified) -2.56%, CCc1nc(-c2c3n(c(=O)n(CC(=O)NC4CCCC4)c2=O)CCCCC3)no1 -0.651%, CC(C)Cc1cc(CN2CCC(CO)(CN3CCCC3)CC2)[nH]n1 6.63%, OC1(CN2CCC(c3nc(-c4ccccc4)no3)CC2)CNCCOC1 (stereo unspecified) 1.84%, CCN1CC2(CCN(Cc3nc(COC)no3)CC2)CC(c2ccccc2)C1=O (stereo unspecified) 16.1%, Cc1noc(C)c1CCCNC(=O)c1ccc(NC[C@H]2C[C@H]3C=C[C@H]2C32CC2)nc1 16.1%, CN(C)c1cccc(C(=O)NC2CCN(c3cc(-c4cccs4)[nH]n3)C2)c1 (stereo unspecified) -5.08%, COc1ccccc1-c1ccc(CN2CCCC(c3nc4ccc(C)cc4c(=O)[nH]3)C2)cc1 (stereo unspecified) 2.11%, C[S+](=O)([O-])N1CCC(Cn2ccc3c(N4CCOCC4)nc(-c4cccc5[nH]ncc45)cc32)CC1 33.7%, O=C(c1ccccn1)N1CCCC2(CNc3ccccc3[S+](=O)([O-])N2)C1 (stereo unspecified) 27.6%, CN1CCCC(CN(C)C(=O)c2cc(-c3cnn(CCO)c3)nc3ccccc23)C1 (stereo unspecified) 0.511%, Cc1cnc(C2CC2)n1C1CCCN(C(=O)c2ccoc2)C1 (stereo unspecified) 1.2%, COc1ccc(C(=O)N2CCC3(CC2)OCC(C(=O)NC2CC2)N3C(=O)c2cccc(C)c2)cc1 (stereo unspecified) 15.3%, Cc1ccsc1CN1CCc2nc(N3CCOCC3)[nH]c(=O)c2CC1 5.27%, O=C1NC2(CCCN(Cc3cncs3)C2)COc2ccccc21 (stereo unspecified) -0.209%, CCS(=O)(=O)Nc1ccc(C)n(CC(=O)NC2CCCCC2)c1=O 7.41%
